In ChEMBL document CHEMBL3988442, “University of Dundee, Small-Polar-MMV Screening Library” (2021) one finds Percent Effect data, which are given here for 54 compounds.

Values joined by “and” are separate entries in the source; they are usually repeats but may differ in a detail not shown here. Identical values can stand only once. In all, about 67,000 compounds went through this assay and about 40 (0.06%) showed an effect of 50% or more. The sample as a whole holds a higher share of strong results than the screen did.

For the test, the target named is T1, Coenzyme A biosynthesis bifunctional protein CoaBC (Mycobacterium tuberculosis (strain ATCC 25618 / H37Rv)) (UniProt P9WNZ1).
T1 sequence (whole entry): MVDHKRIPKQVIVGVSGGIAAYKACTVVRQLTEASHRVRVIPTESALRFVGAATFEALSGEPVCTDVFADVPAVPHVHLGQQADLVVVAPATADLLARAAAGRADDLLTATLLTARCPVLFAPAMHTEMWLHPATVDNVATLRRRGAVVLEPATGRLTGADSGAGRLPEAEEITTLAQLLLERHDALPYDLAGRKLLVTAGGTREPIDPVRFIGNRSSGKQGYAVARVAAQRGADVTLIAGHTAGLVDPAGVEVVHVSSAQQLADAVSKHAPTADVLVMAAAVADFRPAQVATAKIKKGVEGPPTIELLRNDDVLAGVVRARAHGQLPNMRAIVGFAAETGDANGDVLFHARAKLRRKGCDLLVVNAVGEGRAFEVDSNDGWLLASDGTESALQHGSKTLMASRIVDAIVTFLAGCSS
As to the kind of experiment: Biomol Green assay for MtCoaBC inhibitor, OD650 read. It counts as functional. More on the design: scale not given: in the data most compounds retested in dose-response had high values. The note with it: 30 µM.
Consider `Cc1cccc(CN2C[C@@H]3OCCN(C)[C@@H]3C2)n1`, for which the Percent Effect was 4.44%.
As for `O=S(=O)(CCCn1cncn1)Cc1cccc(F)c1`, the Percent Effect is 3.23%.
Turning to `COCCN1CCC2(CC1)CN(CCn1cccn1)C(=O)CO2`, the Percent Effect came to -1.25%.
Under `CC(C)NC(=O)[C@@]12CCO[C@@H]1CCN(Cc1ccc3c(c1)OCO3)C2` stands -0.976%; under `CC(=O)c1cccc(NS(=O)(=O)c2cc(C)c(C(=O)O)s2)c1`, -3%.
For `Cc1ncsc1CN1C[C@@H]2COC[C@]2(COc2ccc(C#N)cn2)C1`, the Percent Effect was 2.8%.
Take `Cc1ccc(-n2c(COCC(=O)O)nc3c(C)cccc32)nc1`: the Percent Effect was 5.78%.
Under `Cn1cc(C(=O)N2CC[C@@]3(O)CCN(C4CCCCC4)C[C@H]3C2)cn1` stands 0.467%.
Consider `O=C(NCC1CC1)[C@@H]1C[C@@H]2OCCN[C@@H]2C1`, for which the Percent Effect came out at -1.96%.
For `Cc1ccc(OCC(=O)N2CCN[C@H]3CS(=O)(=O)C[C@H]32)cn1`, the Percent Effect was 12%.
As for `CCOCCN1CCN(CCc2ccc3c(c2)CCO3)CC1`, the Percent Effect came out at -14.1%.
Consider `COc1cc(N2CCC[C@]3(C(=O)O)CN(C(C)C)C[C@@H]3C2)ncn1`, for which the Percent Effect is -10.7%.
Take `Cc1cnn(CC2CCCN2Cc2nnc(Cc3ccccc3)o2)c1` (centres undefined): the Percent Effect was 0.119%.
Under `Cn1cc(CN2CC[C@@H]3[C@@H]2CCN3C(=O)c2cccc(F)c2)cn1` stands 5.07%.
With `CN1C[C@@H](F)[C@@H](OCc2nc3ccc(C#N)cc3[nH]2)C1`, the Percent Effect came out at 8.8%.
For `Cc1cccc(CN2CC[C@H]3[C@H]2CCN3Cc2cnn(C)c2)n1`, the Percent Effect was -4.59%.
With `O=C(NC1CCN(C2CC2)CC1)c1cn(-c2ccc(Cl)cc2)nn1`, the Percent Effect is 3.19%.
Regarding `CCCS(=O)(=O)N1C[C@@H]2CN(Cc3cnn(C)c3)CCO[C@@H]2C1`, the Percent Effect was 4%.
The value for `Cc1ccc(N2C[C@H]3CCC[C@@H](CN4CCOCC4)[C@H]3C2)nn1` was 4.17%; that for `CCc1cnc(N2C[C@H]3CN(Cc4ccc(OC)cc4)C(=O)[C@H]3C2)nc1` was -3.75%; that for `O=C(COC[C@@H]1CC[C@H]2[C@H](CCN2Cc2ccco2)O1)N1CCCC1` was 9.53%.
The value for `O=C(c1ccco1)N1CC[C@@H]2[C@H]1CCC(=O)N2c1ccccc1` was 3.58%; that for `Cn1cccc1C(=O)N1CC[C@H]2C[C@@H](c3ccncn3)O[C@@H]2C1` was 1.03%.
Take `Cc1cn[nH]c1C1COCCN1Cc1ccsc1` (centres undefined): the Percent Effect is -1.45%.
`COC1CCN(CCNC(=O)NC(C)c2cccc(Cl)c2)CC1` (centres undefined): the Percent Effect stood at -0.455%.
For `Cn1nc(-c2cccs2)cc1[C@H]1CN2CC[C@H]1C[C@@H]2CN`, the Percent Effect was -39.9%.
The value for `C[C@H]1C[C@H]2CN(C(=O)c3ccncn3)CC[C@@H]2O1` was 3.76%; that for `Cc1nonc1C(=O)N1CC[C@@]2(O)CCN(C3CCCCC3)C[C@H]2C1` was 10.8%.
On to `Cc1ccc(N2CC[C@@]3(O)CCN(S(C)(=O)=O)C[C@H]3C2)nn1`, for which the Percent Effect is -0.123%.
Regarding `Cc1cc(S(=O)(=O)Nc2cccc(I)c2)sc1C(=O)O`, the Percent Effect was 2.58%.
For the compound `Cc1ccc(N2CCO[C@H]3CN(Cc4cccnc4)C[C@H]32)nn1`, the Percent Effect was found to be 3.85%.
`COc1cc(N2CC[C@@H]3O[C@H](C(=O)NCC4CC4)C[C@@H]32)ncn1`: the Percent Effect is -0.37%.
In the case of `CNC(=O)[C@H]1C[C@@H]2CN(C(=O)c3ccncc3)C[C@@H]2N1S(C)(=O)=O`, the Percent Effect is 2.59%.
On to `CCc1ccc(CN2CCN(CCOC)[C@@H]3CS(=O)(=O)C[C@@H]32)cc1`, for which the Percent Effect was determined as 8.73%.
On to `CC1=N[C@@]2(CC[C@@H]3CN(C(=O)NCc4ccccc4C)C[C@@H]32)C(=O)N1`, for which the Percent Effect was 0.609%.
As to `O=C(O)c1cc(-n2cc3c(n2)CCC3)cc(S(=O)(=O)NC2CCCC2)c1`, the Percent Effect was -0.121%.
In the case of `COc1cc(CNC2CCc3nc(C)nn3C2)cc2c1OCCO2` (centres undefined), the Percent Effect was found to be -5.17%.
`O=C(NC1CC1)[C@@H]1CCO[C@@H]2CCN(Cc3ccsc3)C[C@H]21`: the Percent Effect came out at 8.23%.
Regarding `CN(C)CCO[C@@H]1CC[C@H]2[C@H]1OCCN2C(=O)c1ccccc1F`, the Percent Effect is 3.95%.
Turning to `COc1cccc(CC(=O)N2CC[C@H]3[C@@H]2CCC(=O)N3C)c1`, the Percent Effect was -4.44%.
Consider `Cn1cc(N2C[C@@H]3CN(Cc4ccoc4)C[C@@H]3C2=O)cn1`, for which the Percent Effect is -6.36%.
Turning to `O=C(c1ccc[nH]1)N1C[C@H]2CN(Cc3cccc(F)c3)C(=O)[C@H]2C1`, the Percent Effect is 8.74%.
Regarding `O=C(NCC1CC1)[C@@H]1CCO[C@@H]2CCN(c3ncccn3)C[C@@H]21`, the Percent Effect turned out to be 0.323%.
Under `Cc1ccc(N2CC[C@H]3OCC[C@@]3(C(=O)N(C)C)C2)nn1` stands 2.24%; under `CN(Cc1nnc2n1CCC2)S(=O)(=O)c1cc(Br)ccc1Br`, 3.23%; under `COc1cc(O)cc2c1C(=O)CC(c1ccc(O)cc1)O2` (centres undefined), 65.2% and 48.7%.
As for `CC(C)(C)N1CCCN(C(=O)c2csc(S(N)(=O)=O)c2)CC1`, the Percent Effect was -6.17%.
Turning to `Cc1cc(NC(=O)C2CCN(c3nnc(C)c(C)c3C#N)CC2)no1`, the Percent Effect came to 2.42%.
Take `Cn1cc(CN2C[C@H]3CCC[C@@H](CNc4ncccn4)[C@H]3C2)cn1`: the Percent Effect worked out at -2.24%.
As to `O=C1CC(c2ccc(O)cc2)c2sc(C(=O)O)c(-c3ccccc3)c2N1` (centres undefined), the Percent Effect was 1.28%.
In the case of `Cc1cc(C(=O)NC2CCN(c3ncccc3C#N)CC2)no1`, the Percent Effect stood at -0.609%.
As to `Cc1noc([C@H]2C[C@@H]3CCN(CC4CC4)C[C@H]3O2)n1`, the Percent Effect is -1.9%.
On to `COCCC(=O)N1C[C@H]2CC[C@@H]1CN(C1Cc3ccccc3C1)C2`, for which the Percent Effect was 2.15%.
As for `CC1CCN(C(=O)[C@@H]2CC[C@@H]3[C@@H](CCN3c3ncc(F)cn3)O2)CC1`, the Percent Effect is -4.84%.
